Experimental data taken from PubChem BioAssay (Tox21).
Where “and” joins values, the source holds several entries; their conditions need not be identical. Identical values can stand only once. Inconclusive results are not listed. Entries that show only a call come without a potency. Calls of active or inactive are those of the source. Calls come from the whole dose curve.

Assay: p53 small molecule agonists, cell-based qHTS assay with human liver microsomes (AID 1963577)
Outline: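 Reporter activation was measured by LiveBLAzer fluorescence intensity in p53RE-bla cells, which had been exposed to compounds for 16 h at 37 C alongside 0.5 mg/mL human liver microsomes and 0.5 mg/mL NADPH (final concentrations).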
Potency is the fitted concentration of half-maximal effect.

Row | Compound | Potency
1 | NCCOS(=O)(=O)O | inactive
2 | CC(C)Nc1nc(Cl)nc(NC(C)C)n1 | inactive
3 | CNC(=O)Oc1cccc2c1OC(C)(C)O2 | inactive
4 | CCN(CC)C(=O)/C(Cl)=C(\C)OP(=O)(OC)OC | 1.86 µM (active) and 9.13 µM (active)
5 | Cc1ccc(OP(=O)(Oc2ccc(C)cc2)Oc2ccc(C)cc2)cc1 | inactive
6 | CCOP(=S)(OCC)O/N=C(\C#N)c1ccccc1 | 2.57 µM (active)
7 | ClCC1CO1 (stereo not drawn) | inactive
8 | COC(C)(C)CCCC(C)C/C=C/C(C)=C/C(=O)OC(C)C (stereo not drawn) | inactive
9 | COP(=S)(OC)Oc1ccc(S(=O)(=O)N(C)C)cc1 | 1.29 µM (active)
10 | Cc1ccc(N=CN(C)C=Nc2ccc(C)cc2C)c(C)c1 | inactive
11 | CN1C[C@H](C(=O)N[C@]2(C)O[C@@]3(O)[C@@H]4CCCN4C(=O)[C@H](Cc4ccccc4)N3C2=O)C=C2c3cccc4[nH]cc(c34)C[C@H]21 | inactive
12 | O=P(Oc1ccccc1)(Oc1ccccc1)Oc1ccccc1 | inactive
13 | NCc1cccnc1 | inactive
14 | Oc1ccc(C(c2ccc(O)cc2)(C(F)(F)F)C(F)(F)F)cc1 | inactive
15 | Cn1c(N)nc2c3cccnc3ccc21 | inactive
16 | C[C@]12CC[C@H]3[C@@H](CCC4=CC(=O)CC[C@@H]43)[C@@H]1CC[C@@H]2O | inactive
17 | CCOP(=O)(OCC)Oc1ccc([N+](=O)[O-])cc1 | 654 nM (active) and 513 nM (active)
18 | CN(C)c1ccc(N(C)C)cc1 | inactive
19 | c1ccc(OP(Oc2ccccc2)Oc2ccccc2)cc1 | inactive
20 | COP(=O)(OC)C(O)C(Cl)(Cl)Cl (stereo not drawn) | 1.46 µM (active)
21 | Brc1ccc(Oc2ccccc2)cc1 | inactive
22 | COP(=S)(OC)SCn1nnc2ccccc2c1=O | 12.6 µM (active)
23 | CCBr | inactive
24 | CC(c1ccc(O)cc1)c1ccc(O)cc1 | inactive
25 | CCN(N=O)C(N)=O | inactive
26 | CCOP(=S)(OCC)Oc1nc(Cl)c(Cl)cc1Cl | inactive
27 | Nc1ccccc1C(=O)OCC(O)CO (stereo not drawn) | inactive
28 | N#CCBr | inactive
